# Experimental data from the supplement of paper PMC11732987, “Enantioselective OTUD7B fragment discovery through chemoproteomics screening and high-throughput optimisation” (Communications Chemistry, 2025).
# Values without a mark were called inactive.
# How the values were obtained:
# Assay in all cases: log2 ratio of Biotin-Ahx-Ub-VS probe labelling (fragment/DMSO); higher = less target engagement (more negative = stronger competition), active = hit call of the paper (q ≤ 0.05, log2 ratio ≤ -1)
# Conditions in all cases: compound concentration: 200 uM; treatment time: 3 h
# ALG13 = target: T1, ALG13 (UniProt Q9NP73)
# T1 sequence (whole entry): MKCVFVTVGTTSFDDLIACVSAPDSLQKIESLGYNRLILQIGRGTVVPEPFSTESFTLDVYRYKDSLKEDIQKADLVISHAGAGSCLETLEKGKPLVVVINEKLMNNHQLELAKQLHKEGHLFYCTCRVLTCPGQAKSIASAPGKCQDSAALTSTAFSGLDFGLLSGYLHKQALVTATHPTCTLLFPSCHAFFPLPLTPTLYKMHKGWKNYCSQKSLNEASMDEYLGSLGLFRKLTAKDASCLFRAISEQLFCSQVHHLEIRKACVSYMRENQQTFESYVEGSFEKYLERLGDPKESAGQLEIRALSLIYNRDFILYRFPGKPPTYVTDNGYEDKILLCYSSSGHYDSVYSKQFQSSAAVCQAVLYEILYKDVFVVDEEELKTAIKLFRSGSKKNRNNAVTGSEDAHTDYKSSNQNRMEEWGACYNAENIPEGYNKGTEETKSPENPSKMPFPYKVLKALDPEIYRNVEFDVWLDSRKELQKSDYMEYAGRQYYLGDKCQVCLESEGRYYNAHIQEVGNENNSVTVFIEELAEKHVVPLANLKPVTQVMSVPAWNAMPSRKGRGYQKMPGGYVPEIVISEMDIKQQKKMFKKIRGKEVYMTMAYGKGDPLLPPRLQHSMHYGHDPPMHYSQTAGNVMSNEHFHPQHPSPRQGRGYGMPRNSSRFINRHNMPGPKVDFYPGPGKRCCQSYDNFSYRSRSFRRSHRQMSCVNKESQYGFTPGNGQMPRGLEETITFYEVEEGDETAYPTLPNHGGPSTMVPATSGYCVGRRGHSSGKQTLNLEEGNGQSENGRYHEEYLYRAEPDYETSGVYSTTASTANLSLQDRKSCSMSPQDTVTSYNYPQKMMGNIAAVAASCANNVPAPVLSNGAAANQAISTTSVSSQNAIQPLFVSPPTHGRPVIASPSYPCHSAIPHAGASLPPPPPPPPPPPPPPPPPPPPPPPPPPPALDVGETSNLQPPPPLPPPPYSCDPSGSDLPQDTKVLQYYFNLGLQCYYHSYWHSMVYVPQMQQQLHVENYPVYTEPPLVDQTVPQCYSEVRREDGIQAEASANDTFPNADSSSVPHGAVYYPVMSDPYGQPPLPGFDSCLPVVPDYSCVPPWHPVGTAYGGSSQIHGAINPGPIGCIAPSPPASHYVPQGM
# In short: (§1)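 Global-median-normalised Spectronaut label-free quantities were compared by unpaired t-test, and values are average log2 ratios of fragment over vehicle. Only proteins with ≥2 unique peptides were used. HEK293T lysate (495 µg per sample) was treated in triplicate with fragment at 200 µM or vehicle for 3 h and then with Biotin-Ahx-Ub-VS at 0.5 µM final for 1 h. Labelled DUBs were then NeutrAvidin-enriched, digested with LysC and trypsin, and run by diaPASEF LC-MS/MS.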
# ATXN3 = ATXN3 (UniProt P54252)
# In short: as §1
# BAP1 = target: T2, BAP1 (UniProt Q92560)
# T2 sequence (whole entry): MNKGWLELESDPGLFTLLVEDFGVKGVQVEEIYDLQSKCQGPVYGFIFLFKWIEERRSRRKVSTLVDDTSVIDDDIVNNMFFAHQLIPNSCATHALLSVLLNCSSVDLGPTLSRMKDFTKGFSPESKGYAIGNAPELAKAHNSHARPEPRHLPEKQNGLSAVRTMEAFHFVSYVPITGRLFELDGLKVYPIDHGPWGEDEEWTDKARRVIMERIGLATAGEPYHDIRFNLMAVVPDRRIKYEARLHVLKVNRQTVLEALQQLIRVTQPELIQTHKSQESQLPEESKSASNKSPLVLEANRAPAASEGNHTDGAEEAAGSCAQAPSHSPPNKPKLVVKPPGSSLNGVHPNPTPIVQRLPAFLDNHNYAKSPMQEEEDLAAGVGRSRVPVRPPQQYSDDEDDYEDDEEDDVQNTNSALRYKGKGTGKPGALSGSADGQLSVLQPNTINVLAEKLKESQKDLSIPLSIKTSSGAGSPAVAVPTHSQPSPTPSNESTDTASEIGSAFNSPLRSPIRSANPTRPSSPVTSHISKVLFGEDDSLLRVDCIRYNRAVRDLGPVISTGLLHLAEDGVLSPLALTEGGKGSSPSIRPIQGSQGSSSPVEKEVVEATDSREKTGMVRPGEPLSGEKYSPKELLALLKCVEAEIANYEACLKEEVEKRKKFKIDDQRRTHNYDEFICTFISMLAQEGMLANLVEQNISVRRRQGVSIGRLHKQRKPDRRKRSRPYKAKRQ
# In short: as §1
# EIF3F = EIF3F (UniProt O00303)
# In short: as §1
# EIF3H = EIF3H (UniProt O15372)
# In short: as §1
# FAM105A = target: T3, FAM105A (UniProt Q9NUU6)
# T3 sequence (whole entry): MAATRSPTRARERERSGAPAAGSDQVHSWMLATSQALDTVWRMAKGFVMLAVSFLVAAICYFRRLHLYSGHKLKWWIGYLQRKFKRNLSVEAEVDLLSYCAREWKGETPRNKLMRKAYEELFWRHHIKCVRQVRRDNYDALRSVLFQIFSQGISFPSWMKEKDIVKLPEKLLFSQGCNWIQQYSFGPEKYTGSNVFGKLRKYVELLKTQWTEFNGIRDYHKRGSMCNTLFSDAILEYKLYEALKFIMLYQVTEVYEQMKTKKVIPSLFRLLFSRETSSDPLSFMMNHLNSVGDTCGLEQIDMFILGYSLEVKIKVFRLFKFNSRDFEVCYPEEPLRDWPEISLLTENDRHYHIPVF
# In short: as §1
# OTUB1 = OTUB1 (UniProt Q96FW1)
# In short: as §1
# OTUD4 = target: T4, OTUD4 (UniProt Q01804)
# T4 sequence (whole entry): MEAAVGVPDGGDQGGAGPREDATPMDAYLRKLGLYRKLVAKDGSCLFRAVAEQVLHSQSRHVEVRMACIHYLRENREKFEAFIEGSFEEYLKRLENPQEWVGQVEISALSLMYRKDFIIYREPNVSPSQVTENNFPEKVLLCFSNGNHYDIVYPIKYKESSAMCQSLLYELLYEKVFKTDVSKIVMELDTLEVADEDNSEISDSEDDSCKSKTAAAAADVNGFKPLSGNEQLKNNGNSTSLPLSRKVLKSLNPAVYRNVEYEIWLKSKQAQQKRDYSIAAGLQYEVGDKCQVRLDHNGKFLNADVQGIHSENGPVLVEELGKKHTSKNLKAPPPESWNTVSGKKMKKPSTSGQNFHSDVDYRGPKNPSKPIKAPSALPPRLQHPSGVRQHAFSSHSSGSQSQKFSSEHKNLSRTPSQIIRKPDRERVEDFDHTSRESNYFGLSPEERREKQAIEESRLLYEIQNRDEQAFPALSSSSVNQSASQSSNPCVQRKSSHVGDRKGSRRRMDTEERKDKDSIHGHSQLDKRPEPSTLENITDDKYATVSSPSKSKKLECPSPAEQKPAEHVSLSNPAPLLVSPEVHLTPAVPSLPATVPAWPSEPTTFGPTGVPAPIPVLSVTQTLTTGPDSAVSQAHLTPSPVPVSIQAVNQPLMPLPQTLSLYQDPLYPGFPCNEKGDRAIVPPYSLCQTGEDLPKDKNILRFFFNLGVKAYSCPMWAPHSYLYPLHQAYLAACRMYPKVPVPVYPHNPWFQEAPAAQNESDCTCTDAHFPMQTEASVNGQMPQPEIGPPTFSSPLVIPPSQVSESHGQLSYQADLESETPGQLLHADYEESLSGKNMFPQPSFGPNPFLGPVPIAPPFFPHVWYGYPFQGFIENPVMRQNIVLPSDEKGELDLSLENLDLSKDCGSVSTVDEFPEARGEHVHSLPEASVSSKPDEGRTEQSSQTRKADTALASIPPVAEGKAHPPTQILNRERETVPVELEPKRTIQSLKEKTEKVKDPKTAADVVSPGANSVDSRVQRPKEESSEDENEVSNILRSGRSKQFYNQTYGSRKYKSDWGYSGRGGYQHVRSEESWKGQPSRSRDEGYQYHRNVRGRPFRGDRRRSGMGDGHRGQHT
# In short: as §1
# OTUD5 = target: T5, OTUD5 (UniProt Q96G74)
# T5 sequence (whole entry): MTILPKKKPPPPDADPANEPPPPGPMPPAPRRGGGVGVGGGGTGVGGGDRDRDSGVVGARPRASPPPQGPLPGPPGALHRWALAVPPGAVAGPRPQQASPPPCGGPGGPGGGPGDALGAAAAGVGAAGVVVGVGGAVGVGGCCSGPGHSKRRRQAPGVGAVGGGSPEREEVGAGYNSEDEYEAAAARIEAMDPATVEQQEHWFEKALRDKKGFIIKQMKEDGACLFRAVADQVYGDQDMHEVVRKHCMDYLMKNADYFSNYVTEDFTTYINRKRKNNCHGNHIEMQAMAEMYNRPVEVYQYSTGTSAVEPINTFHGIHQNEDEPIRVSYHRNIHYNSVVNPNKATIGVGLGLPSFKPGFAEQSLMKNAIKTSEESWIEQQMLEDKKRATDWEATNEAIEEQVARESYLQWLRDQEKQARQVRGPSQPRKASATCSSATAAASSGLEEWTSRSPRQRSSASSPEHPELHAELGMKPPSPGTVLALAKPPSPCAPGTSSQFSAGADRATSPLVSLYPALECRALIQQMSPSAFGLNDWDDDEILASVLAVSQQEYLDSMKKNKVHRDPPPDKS
# In short: as §1
# Sequence of ATXN3 (P54252 whole entry): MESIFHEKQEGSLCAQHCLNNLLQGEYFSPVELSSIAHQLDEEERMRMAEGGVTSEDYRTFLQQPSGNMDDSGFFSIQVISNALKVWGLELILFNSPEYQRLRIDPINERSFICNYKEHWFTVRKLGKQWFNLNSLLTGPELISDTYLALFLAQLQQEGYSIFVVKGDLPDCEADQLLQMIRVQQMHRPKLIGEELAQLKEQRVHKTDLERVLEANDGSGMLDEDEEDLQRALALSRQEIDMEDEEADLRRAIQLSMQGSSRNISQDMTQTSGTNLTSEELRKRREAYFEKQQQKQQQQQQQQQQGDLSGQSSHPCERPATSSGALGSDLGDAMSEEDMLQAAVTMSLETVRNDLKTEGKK
# Sequence of EIF3F (O00303 whole entry): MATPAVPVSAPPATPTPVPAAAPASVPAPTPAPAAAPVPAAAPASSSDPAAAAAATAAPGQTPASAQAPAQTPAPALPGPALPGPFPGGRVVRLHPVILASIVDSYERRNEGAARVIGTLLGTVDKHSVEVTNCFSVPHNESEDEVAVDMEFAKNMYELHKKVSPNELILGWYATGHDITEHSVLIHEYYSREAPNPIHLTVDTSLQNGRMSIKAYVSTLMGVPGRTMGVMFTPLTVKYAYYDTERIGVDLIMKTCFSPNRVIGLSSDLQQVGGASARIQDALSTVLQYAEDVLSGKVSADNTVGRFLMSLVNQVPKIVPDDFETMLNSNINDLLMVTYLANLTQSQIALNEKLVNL
# Sequence of EIF3H (O15372 whole entry): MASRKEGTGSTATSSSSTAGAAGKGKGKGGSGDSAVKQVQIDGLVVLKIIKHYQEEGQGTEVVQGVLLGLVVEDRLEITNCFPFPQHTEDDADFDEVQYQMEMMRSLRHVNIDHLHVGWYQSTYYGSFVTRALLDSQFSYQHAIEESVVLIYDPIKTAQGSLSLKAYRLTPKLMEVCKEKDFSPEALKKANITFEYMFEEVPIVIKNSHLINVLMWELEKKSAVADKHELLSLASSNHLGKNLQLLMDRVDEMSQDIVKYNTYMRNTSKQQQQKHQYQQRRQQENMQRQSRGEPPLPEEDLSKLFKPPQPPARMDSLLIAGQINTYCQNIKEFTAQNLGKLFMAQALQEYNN
# Sequence of OTUB1 (Q96FW1 whole entry): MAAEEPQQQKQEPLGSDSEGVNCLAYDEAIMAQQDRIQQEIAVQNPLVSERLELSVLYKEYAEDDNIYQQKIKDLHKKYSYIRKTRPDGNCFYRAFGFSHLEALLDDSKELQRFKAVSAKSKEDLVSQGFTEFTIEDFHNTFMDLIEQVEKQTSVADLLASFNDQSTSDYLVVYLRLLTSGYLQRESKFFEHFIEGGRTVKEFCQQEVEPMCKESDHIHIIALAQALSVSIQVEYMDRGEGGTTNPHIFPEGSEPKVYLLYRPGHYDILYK
smiles,measurement,setting,value
O=C(CCl)Nc1cccc(C(=O)N2CCSCC2)c1,log2 ratio of Biotin-Ahx-Ub-VS probe labelling,ALG13,0.254
same,log2 ratio of Biotin-Ahx-Ub-VS probe labelling,ATXN3,-0.874
same,log2 ratio of Biotin-Ahx-Ub-VS probe labelling,BAP1,-3.62 (active)
same,log2 ratio of Biotin-Ahx-Ub-VS probe labelling,EIF3F,-0.466
same,log2 ratio of Biotin-Ahx-Ub-VS probe labelling,EIF3H,0.0708
same,log2 ratio of Biotin-Ahx-Ub-VS probe labelling,FAM105A,0.0218
same,log2 ratio of Biotin-Ahx-Ub-VS probe labelling,OTUB1,-0.523
same,log2 ratio of Biotin-Ahx-Ub-VS probe labelling,OTUD4,-0.0407
same,log2 ratio of Biotin-Ahx-Ub-VS probe labelling,OTUD5,-0.638
